PubChem BioAssay AID624415 (National Center for Advancing Translational Sciences (NCATS), 2012)
Screen size: about 390,000 compounds; about 60 (0.02%) were called active. No stated cut-off is given here; in the data, active means activity change below about -50%; inconclusive means between about -30% and that limit; inactive means weaker than that. What follows is part of a selection rich in actives, with near analogues and random picks from the rest.

target: Mucolipin-1 (Homo sapiens) (UniProt Q9GZU1); assay: qHTS for Inhibitors of the Human Mucolipin Transient Receptor Potential 1 (TRPML1); conditions: TRPML1-inducible cells, Ca2+ dye fluorescence, FDSS; stronger effect = lower value; inhibition of EC80 agonist-evoked calcium signal;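 further: stimulus is agonist 54-4 at its EC80 concentration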
Excerpt: Mutations of human Mucolipin transient receptor potential 1 (TRPML1) cause type IV mucolipidosis (ML4), a devastating neurodegenerative disease in young children. […] Currently, there is no treatment for ML4. […] Under physiological conditions, TRPMLs regulate membrane trafficking by transducing information about PI(3,5)P2 levels into changes in juxtaorganellar Ca2+, thereby triggering membrane fusion/fission events in the late endocytic pathways (endolysosomal trafficking). In addition, TRPML1 mediates release of Fe2+ from late endosomes and lysosomes, which is essential for cellular iron metabolism. Thus, impaired ion (Ca2+ and Fe2+) homeostasis underlies lysosomal dysfunction and ML4 phenotypes. In ML4 cells, the problem is twofold. First, defective Ca2+-dependent membrane trafficking due to TRPML1-deficiency causes accumulation of lipids and other bio-materials in the lysosome. The second strike comes from the lysosomal iron overload (due to impairment of TRPML1's Fe2+ conductivity), which converts the accumulated materials into the nondegradable (resistant to lysosomal degradation) lipofuscin (also called aging pigment) in the lysosome. Lipofuscin accumulation dramatically compromises the functions of lysosomes.
Niemann-Pick type C (NPC) disease is another lysosome storage disease (LSD) with severe neurodegeneration during the childhood. Currently, there is no cure for NPC. […] Thus, TRPML1 is likely to be an essential regulator of lysosome ion homeostasis. We specifically hypothesize that stimulating TRPML1's Fe2+/Ca2+ channel activity in the lysosome using synthetic agonists can alleviate neurodegeneration associated with ML4 or NPC.
To this end, a high throughput screen was developed in a miniaturized format to screen against the Molecular Libraries Small Molecule Repository (MLSMR) to find small molecules that act either as inhibitors or agonist against the TRPML1 channel.
NIH Chemical Genomics Center [NCGC]
NIH Molecular Libraries Probe Centers Network [MLPCN]
Assay Submitter (PI): Haoxing Xu, University of Michigan Ann Arbor
TRPML1-DL cells are dissociated from flasks, counted and, brought up to a density of 500,000 cells per mL of media containing a 1X Tet inducer. Using a Multidrop Combi, 3 uL of this cell solution is dispensed to each well of a 1536 TC treated, black, clear bottom hi base plate for a final cell density of 1,500 cells per well. The assay plates are incubated overnight (approximately 16 hours) at 37 degrees C and 5% CO2. Using a Multidrop Combi, 2 uL of ABD Ca8 no wash dye plus quencher is added to each well. The assay plates incubate at room temperature in the dark for 45-90 minutes. The assay plate is read on the FDSS using the following protocol: 10 second baseline read, 23 nL of compounds and controls are added using 1536 pintool, agonist read for 110 seconds, 1 uL EC80 addition (4 uM final 54-4 diluted in media), antagonist read for 110 seconds.
On the % scale 0 is the no-effect control and ±100 the full control effect.

Sequence of Mucolipin-1 (Homo sapiens) (Q9GZU1 whole entry, looked up, the tested form may be a part): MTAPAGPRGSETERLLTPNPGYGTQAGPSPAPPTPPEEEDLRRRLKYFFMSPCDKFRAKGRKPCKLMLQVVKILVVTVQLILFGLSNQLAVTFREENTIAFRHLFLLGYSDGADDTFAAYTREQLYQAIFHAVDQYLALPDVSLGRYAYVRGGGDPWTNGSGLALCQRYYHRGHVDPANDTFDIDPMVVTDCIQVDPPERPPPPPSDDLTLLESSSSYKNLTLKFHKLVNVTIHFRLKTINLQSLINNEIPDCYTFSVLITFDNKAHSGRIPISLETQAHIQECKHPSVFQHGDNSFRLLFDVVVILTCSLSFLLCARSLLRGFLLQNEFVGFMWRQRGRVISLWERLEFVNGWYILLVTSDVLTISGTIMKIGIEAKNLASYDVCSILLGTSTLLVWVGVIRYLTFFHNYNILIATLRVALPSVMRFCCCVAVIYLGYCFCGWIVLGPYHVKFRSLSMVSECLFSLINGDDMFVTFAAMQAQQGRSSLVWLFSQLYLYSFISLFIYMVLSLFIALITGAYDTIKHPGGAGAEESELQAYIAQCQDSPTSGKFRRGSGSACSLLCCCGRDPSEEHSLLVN

Activity change, negative = inhibition, active:
Cc1ccc(Nc2nc(N)nc(CN3CCN(Cc4ccccc4)CC3)n2)cc1Cl -62.2%, COC(=O)c1cccc(NS(C)(=O)=O)c1 -60.5%

Activity change, negative = inhibition, inactive:
CCOC(=O)c1cccc(NS(=O)(=O)c2cn(C)c(C)n2)c1 9.58%, COc1ccc(Cl)cc1S(=O)(=O)Nc1cccc(C(=O)O)c1 -0.499%, COc1ccc(CNC(=O)c2cc3c(=O)[nH]c4ccccc4c3s2)cc1 -6.35%, Cc1ccc(C)c(Cn2c(CCCNC(=O)C3CCCCC3)nc3ccccc32)c1 22.7%, Cc1ccc(Cl)cc1NC(=O)CSc1nc2ccccc2nc1Cc1ccccc1 5.62%, CCN(CC)CCNC(=O)c1cc2c(=O)oc3ccc(C)cc3c2s1 -8.55%, COC(=O)CCc1ccccc1S(=O)(=O)N(CCC(=O)OC)Cc1ccccc1 -2.45%, CCCCNC(=O)CSc1nc2cc3c(cc2c(=O)n1CCCCCC(=O)NCc1ccc2c(c1)OCO2)OCO3 22.7%, CCN(CC)CCNC(=O)Cn1ncc2c3ccccc3n(Cc3ccccc3C)c2c1=O 1.87%, Cc1ccc(-n2c(SCC(=O)c3ccccc3)nc3c([nH]c4ccccc43)c2=O)cc1 13.9%, COc1ccccc1-c1ccnc2[nH]n(-c3ccccc3)c(=O)c12 -0.876%, Cc1ccc2ncc(C(=O)Nc3ccc(OC(F)(F)F)cc3)c(=O)n2c1 4.29%, O=C(Nc1ccc(OC(F)(F)F)cc1)c1cc2c(=O)n3ccccc3nc2s1 9.57%, COc1ccc(CCC(=O)NCc2ccc3c(c2)CCN3C(=O)c2ccc(F)cc2)cc1 -24.8%, COc1ccc(NC(=O)CSc2nc3ccccc3n2CC(=O)N2CCCCC2C)cc1 (stereo unspecified) 9.59%, Cn1c(=O)c2sccc2n2c(CCC(=O)NCc3ccccc3Cl)nnc12 2.41%, COc1cccc(CNC(=O)CCc2nc(-c3ccc(C)cc3)no2)c1 15.3%, Cc1ccc(SCC(=O)Nc2ccc3oc(-c4ccccc4C)nc3c2)cc1 7.73%, C=C1CCN(C(CC(C)C)C(=O)N2CCOCC2)S(=O)(=O)c2ccccc21 (stereo unspecified) -14.1%, Fc1ccccc1Oc1ncnc2c1oc1ccccc12 -7.01%, COc1ccc(C2/C=C\CN(C(=O)c3ccc(C)cc3)C(Cc3ccccc3)C(=O)N2Cc2ccc(F)cc2)cc1 (stereo unspecified) -1.58%, COc1cccc(CNC(=O)c2cc(=O)[nH]c3ccc(S(=O)(=O)N4CCCCC4)cc23)c1 -1.14%, Cc1cccc(C(=O)Nc2ccc(-c3nc4ncccc4o3)cc2C)c1 -6.3%, Cc1cc(OCC(=O)NCC2(N(C)C)CCCCC2)cc(C)c1Cl -7.81%, COc1ccc(S(=O)(=O)c2c(Nc3cccc(Cl)c3)sc(C(=O)c3ccccc3)c2N)cc1 17%, Cc1cc(O)c(C(c2ccccc2)N2CCN(c3ccccc3F)CC2)c(=O)n1Cc1ccco1 (stereo unspecified) 19%, CCN(CC)c1nn2c(=O)c(C(=O)NCCc3ccccc3)cnc2s1 26.2%, Cn1nnc2c(N3CCN(c4ccccc4)CC3)ncnc21 -12.6%, Cc1ccc(OCCSc2nc(C)c(Cc3ccccc3)c(=O)[nH]2)cc1 -16.6%, COc1cccc(-c2nnc(SCC(=O)N3CCC(C)CC3)o2)c1 0.454%, Cc1c(NC(=O)C(C)(C)C)cccc1-c1nc2ccccc2s1 -0.118%, COC(=O)c1ccccc1NC(=O)Cn1c(=O)n(-c2cccc(C(F)(F)F)c2)c(=O)c2c(C)c(C)sc21 -25.8%, O=C(Nc1ccc2nc(SCC(=O)N3CCCc4ccccc43)sc2c1)c1ccc(F)cc1 -5.54%, CCCSc1ncc(Cl)c(C(=O)Nc2sc3c(c2C(=O)NCCOC)CCCC3)n1 20.3%, COc1ccc(C(CCN2CCOCC2)c2c(OC)cc(OC)c3c2OC(=O)CC3c2ccc(OC)cc2)cc1 (stereo unspecified) -3.63%, Cc1ccc(OCC(=O)Nc2ccc(OCc3cc(=O)n4c(C)csc4n3)cc2)cc1C 21.1%, COc1cccc(NC(=O)c2csnn2)c1 -5.21%, Cc1ccc(NC(=O)CSc2nc3c([nH]c4ccccc43)c(=O)n2-c2ccccc2)cc1Cl -8.82%, Cc1ccccc1CN1CCC(CNC(=O)c2c(C)oc3ncnc(N4CCCCC4)c23)CC1 3.2%, COc1ccccc1-c1cc(C(F)(F)F)nc(S(=O)(=O)CCCC(=O)Nc2cc(C)ccc2O)n1 -10.5%, Cc1ccc(Cl)cc1NC(=O)CSc1nccn1C 0.294%, Cn1c(C(=O)N2CCC(C(=O)N3CCN(c4ccccc4)CC3)CC2)cc2sccc21 -0.29%, COc1ccc(-c2nc3sc(CCNS(=O)(=O)c4ccc(F)c(C)c4)c(C)n3n2)cc1 16.5%, CCCS(=O)(=O)c1c(Nc2ccccc2C)sc(C(=O)c2ccccc2)c1N 6.08%, Cc1cc(NC(=O)c2ccc(-c3ccc(Cl)cc3)o2)cc(-c2nc3ncccc3o2)c1O -5.56%, COC(=O)CC1Oc2ccccc2-n2cc(-c3ccccc3)nc21 (stereo unspecified) 4.04%, Cc1cccc(C(=O)N2c3nc(-c4ccco4)nn3C3(CCCCC3)[C@@H]3CCCC[C@@H]32)c1 -0.973%, Cc1ccc(Cl)cc1-n1ncc2c(N3CCC(C(N)=O)CC3)ncnc21 0.447%, O=C(CN1CCN(Cc2ccc(Cl)cc2)C1=O)NCc1ccc(F)cc1 3.6%, Cc1c(NS(=O)(=O)c2ccc(Cl)cc2)c(=O)n(-c2ccccc2)n1C -2.41%, CC(C)(C)n1ncc2c(=O)n(Cc3ccc(C(=O)c4ccccc4)cc3)cnc21 1.11%, COc1ccc(S(=O)(=O)n2nc(C)c(S(=O)(=O)N3CCCCCC3)c2C)cc1 -9.9%, COc1cc(Br)cc2cc(S(=O)(=O)c3ccccc3)c(=O)oc12 0.895%, O=C(Nc1cccc2cccnc12)C(F)(F)F -10.4%, CC(=O)Nc1ccc2nc(SCCOc3cc(C)cc(C)c3)sc2c1 -12.9%, CC1CN(C(=O)N2CCC(C(=O)NCc3ccco3)CC2)c2cc(Cl)ccc2O1 (stereo unspecified) 31.2%, COc1cc(OC)c2c(C)cc(=O)oc2c1C(CCN1CCCCC1)c1ccc(N(C)C)cc1 (stereo unspecified) -6.66%, CC(=O)Nc1ccc(NC(=O)CCCc2nc(-c3ccc(C(C)(C)C)cc3)no2)cc1 -23.6%, COc1ccccc1-c1nnc(C2CCN(C(=O)c3ccc(Cl)cc3)CC2)o1 -16.2%, CCc1ccc(CNC(=O)C2CCN(c3nn4cc(-c5ccc(F)cc5)nc4s3)CC2)cc1 20.9%, COc1cc(OC)c2c(c1C(CCN1CCCCC1)c1ccc(N(C)C)cc1)OC(=O)CC2c1ccc(N(C)C)cc1 (stereo unspecified) -9.58%, O=C(O)c1ccc(Nc2nc(-c3ccccc3)c3cc(Br)ccc3n2)cc1 16.7%, Cc1ccc2cccc(NC(=O)C(C)Oc3ccc(C)c(C)c3)c2n1 (stereo unspecified) -1.63%, COC(=O)c1ccc(NC(=O)c2cnn(-c3ccc(Cl)cc3)c2C2CCN(C(=O)OC(C)(C)C)CC2)cc1 -3.85%, Cc1cc(N2CCOCC2)nc2ccc(NC(=S)N3CCN(Cc4ccccc4)CC3)cc12 -15.7%, Cc1cccc(NC(=O)CN(c2ccc(C(C)C)cc2)S(=O)(=O)c2c(C)nn(C)c2C)c1C 3.79%, COc1ccc(C2=NC3(CCCCC3)N(CC(=O)Nc3ccc(C(C)C)cc3)C2=O)cc1 8.59%, COc1cc(NC(=O)c2noc3c2CSc2ccccc2-3)cc(OC)c1OC 8.19%, CCOC(=O)C1CCN(C(c2ccc(F)cc2)c2sc3nc(-c4ccco4)nn3c2O)CC1 (stereo unspecified) -5.17%, C=C1CCN(Cc2ccc(OC)cc2)S(=O)(=O)c2ccccc21 57%, Cc1c(C(=O)N2CCCC2)oc2c1-c1nn(CC(=O)NCc3ccc(OC(C)C)cc3)cc1CC2 30.2%, CCc1nn(CC(=O)N2CCN(c3cccc(C(F)(F)F)c3)CC2)c(=O)c2cc3occc3n12 2.52%, CCOC(=O)C1CCCN(Cc2nc(N)nc(Nc3ccc(C)cc3)n2)C1 (stereo unspecified) -0.383%, Cc1cccc(Cn2c(SCc3ccc(C(=O)N4CCC(C)CC4)cc3)nc3ccncc32)c1 10.3%, CCN(CCCNC(=O)c1cc2c(=O)n(CC)c3ccccc3c2s1)Cc1ccccc1 14.6%, CC1=C(C(=O)OCc2ccc(C)cc2)C(c2ccccc2Cl)CC(=O)N1 (stereo unspecified) 31.3%, CCOC(=O)c1ccc(NC(=O)C2CC(=O)N(c3ccc(C(C)C)cc3)C2)cc1 (stereo unspecified) -2.44%, CCOc1ccccc1CNC(=O)c1cnc2c(-c3ccc(OCC)c(OCC)c3)c(C)nn2c1C -5.19%, COc1ccc2ncc3c(-c4ccc(C)c(C)c4)nn(CC(=O)NC4CCCC4)c3c2c1 6.38%, Cc1ccc(C)c(N2CCN(C(=O)C3CCC(CNS(=O)(=O)c4cccs4)CC3)CC2)c1 (stereo unspecified) 13.9%, O=C(Nc1ccc(Br)cc1)c1cc2nc(-c3ccccc3)cc(-c3ccccc3)n2n1 63.6%, CCOc1ccc(C2C(=O)N(C3CCCCC3)CC(=O)N2CCC2=CCCCC2)cc1OC (stereo unspecified) -3.98%, COc1ccc(NC(=O)CSc2nc3ncccc3[nH]2)c(OC)c1 -10.8%, COC(=O)c1ccc(-c2nc3cc(NC(C)=O)ccc3o2)cc1 12.1%
